Source: PubChem BioAssay (National Center for Advancing Translational Sciences (NCATS))
An excerpt weighted towards active compounds, which were near 9.5% of everything screened.
SARS PLpro yeast: inhibitors of SARS-CoV papain-like protease in yeast. S. cerevisiae expressing SARS-CoV PLpro, growth rescue. Potency, µM (doses to about 32.9 µM), actives largely listed as activators. 330,000 compounds, 0.19% hits. AID 485353; further: nearly all actives have a fitted effect of over 55% in size
NS1 inh: influenza NS1 inhibition; 270,000 compounds, 0.4% hits; Potency, µM (doses to about 46.1 µM); further: actives are rising curves; nearly all actives have a fitted effect of over 50% in size
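S. cerevisiae expressing influenza A NS1, grown in glucose, washed, then diluted 1:100 into pH 6.0 -URA galactose medium with 23 nl compound. Growth recovery read as OD600; NS1-free strain serves as control.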
Pf growth 96h: inhibits malaria parasite growth, 96 h. P. falciparum luciferase reporter growth, 96 h. Potency, µM (series often up to 28.7 µM), most hits filed as inhibitors. 320,000 compounds, 6.9% hits. AID 504834; active means well fitted inhibition curve with a large enough effect; inconclusive means small, poorly fitted or top-dose-only effect, or another doubt; inactive means no such curve, though single readings can be large or run the other way
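Two parasite generations (96 h, 37 C, 5% CO2) of compound exposure in infected erythrocytes (0.05% parasitemia, 2% hematocrit). Luciferase-reporter P. falciparum; decreased luminescence indicates inhibited growth, aimed at apicoplast-acting delayed death.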
RE007 growth inh: less growth of the S. pombe RE007 Vpr strain; S. pombe RE007 Vpr strain, BacTiter-Glo ATP luminescence, 24 h; 360,000 compounds, 0.21% hits; Potency, µM (top dose mostly 92.2 µM), actives largely listed as inhibitors; active means well fitted falling curve with a large enough effect; inconclusive means small, poorly fitted or top-dose-only effect; inactive means no such curve, though single readings can be large or run the other way; further: nearly all actives have a fitted effect of over 50% in size
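Fission yeast strain RE007, carrying one chromosomally integrated HIV-1 vpr copy, was seeded at OD 0.01 in PMG+AL medium with 23 nL pinned compound. After 24 h at 30 °C and 99% humidity, viability was read by BacTiter-Glo luminescence.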
Pf growth 48h: inhibits P. falciparum growth in the first generation, 48 h; P. falciparum luciferase growth in erythrocytes, 48 h; Potency, µM (doses to about 28.7 µM), actives largely listed as inhibitors; 310,000 compounds, 5.9% hits; active means well fitted inhibition curve with a large enough effect; inconclusive means small, poorly fitted or top-dose-only effect, or another doubt; inactive means no such curve, though single readings can be large or run the other way
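Firefly luciferase activity from engineered P. falciparum reports growth; inhibitors lower the luminescent signal. Cultures contained 2% hematocrit erythrocytes at 0.1% final parasitemia.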
Each line names hits and unclear results; the compound was inactive in the other large screens. Unless noted, the call rests on the fitted dose curve.

O=C(OCC(=O)N1CCCc2ccccc21)c1cc(Br)ccc1O	Pf growth 96h inconclusive (no result: NS1 inh)
C[C@]12CC[C@H](O)CC1=CCC1C2CC[C@@]2(C)C1CC[C@@H]2NC(=O)[C@@H](N)Cc1cnc[nH]1 (stereo partly drawn)	none (no result: SARS PLpro yeast, NS1 inh, Pf growth 96h, Pf growth 48h)
COc1ccccc1CCC(=O)Nc1cccc(S(=O)(=O)N2CCCC2)c1	Pf growth 96h inconclusive, Pf growth 48h inconclusive
COc1ccc([C@H]2CC(=O)C=C(c3cc4ccccc4c4ccccc34)C2)cc1	Pf growth 96h inconclusive (no result: NS1 inh)
COc1ccc2[nH]c(=O)c(CN(Cc3cccs3)S(=O)(=O)c3cccc4nsnc34)cc2c1	Pf growth 48h 7.38µM
CC(C)c1cc(C(=O)N2CCN(C(c3ccccc3)c3ccccc3)CC2)no1	Pf growth 48h 9.28µM (no result: Pf growth 96h)
COC(=O)c1ccc(NC(=O)Cn2nc(C(=O)Nc3ccc(C)cc3)ccc2=O)cc1	Pf growth 96h inconclusive
CCOc1ccc(S(=O)(=O)N2CCOCC2)cc1NC(=O)CN1C(=O)NC(C)(c2ccccc2)C1=O (stereo not drawn)	Pf growth 96h inconclusive, Pf growth 48h inconclusive (no result: NS1 inh)
CCCCCCCNC1=CC(=O)CC(c2ccco2)C1 (stereo not drawn)	Pf growth 96h 10µM, Pf growth 48h 2.3µM
COc1ccc(NC(=O)C2Cc3c(-c4cccc(F)c4)ccnc3O2)cc1 (stereo not drawn)	none (no result: SARS PLpro yeast, NS1 inh, Pf growth 96h, Pf growth 48h)
COc1ccc(C2=NN(C(=O)CSc3nc4ccccc4s3)C(c3ccc(OC)cc3)C2)cc1 (stereo not drawn)	Pf growth 96h inconclusive, Pf growth 48h 12µM
Cc1[nH]c(=S)[nH]c(=O)c1Cc1ccccc1	Pf growth 96h 13.1µM
CCCCN(CC)CCNC(=O)c1cc2c(-c3ccccc3F)nn(C)c2s1	Pf growth 48h 2.08µM
CCCc1cc(NCCCO)n2c(nc3ccccc32)c1C#N	Pf growth 96h 3.3µM, Pf growth 48h inconclusive
COc1ccc(CCNC(=O)c2cc3c(=O)n4ccccc4nc3n(CC3CCCO3)c2=N)cc1OC (stereo not drawn)	Pf growth 96h inconclusive, Pf growth 48h inconclusive
O=C(C1=C[C@@H](C2CCCCC2)C[C@@H](OCc2ccc(CO)cc2)O1)N1CCN(Cc2ccccc2)CC1	Pf growth 96h 4.1µM, Pf growth 48h 4.1µM
COc1cc(/C=c2\sc3n(c2=O)C(c2ccccc2)C(c2ccccc2)=NN=3)ccc1O (stereo not drawn)	Pf growth 96h 4.1µM, Pf growth 48h 4.7µM
COc1ccc(-c2cn3cccnc3n2)cc1NC(=O)C1CC1	Pf growth 96h 9.28µM
COc1ccccc1CCNC1CCCCCC1	none
Fc1ccc(Nc2nc(N3CCOCC3)nc(N3CCOCC3)n2)cc1	Pf growth 96h 13.1µM
COc1ccc(/C=C2\SC(=O)N(CCC(=O)Nc3ccccc3)C2=O)cc1OC	none
Cn1cccc1Cc1nnc(SCC(=O)Nc2cccc(F)c2)n1-c1ccc(F)cc1	Pf growth 96h inconclusive, Pf growth 48h inconclusive
CC(C)(C)c1ccc(S(=O)(=O)N2CCCCC2)cc1	Pf growth 96h 12µM, Pf growth 48h inconclusive
COc1ccc(CCNC(=O)COc2nsnc2N2CCOCC2)cc1OC	Pf growth 96h inconclusive, Pf growth 48h 1.9µM
O=C(CSc1nc2ccccc2[nH]1)Nc1cc(C(F)(F)F)ccc1N1CCOCC1	Pf growth 96h 5.22µM, Pf growth 48h inconclusive
CCC(C)Sc1ccc(-c2nc3ccc(C)cn3c2NC2CCCCC2)cc1 (stereo not drawn)	Pf growth 96h inconclusive, RE007 growth inh inconclusive, Pf growth 48h 12µM (no result: NS1 inh)
Cc1ccc(NC(=O)CN(C)S(=O)(=O)c2ccc(Cl)s2)c(O)c1	none (no result: NS1 inh)
O=C(c1n[nH]c2ccccc12)N1CCOCC1	Pf growth 96h 14.7µM
CC(C)c1ccc(-c2csc3nc[nH]c(=O)c23)cc1	none
CNC(=O)/C(=C\c1ccco1)NC(=O)c1ccco1	Pf growth 48h 9.28µM
CCCCNC(=O)C1(C)CCN1C(=O)c1ccc(C)c(F)c1 (stereo not drawn)	none (no result: SARS PLpro yeast, NS1 inh, Pf growth 96h, Pf growth 48h)
CCN(CC(=O)Nc1ccc(NC(C)=O)cc1)C(=O)C1(c2ccc(Cl)cc2)CCC1	none (no result: SARS PLpro yeast, NS1 inh, Pf growth 96h, Pf growth 48h)
CC(C)C[C@H]1CN(CCCC[C@H]2CNC(=O)C(=O)N2CC2CCCCC2)C(=O)C(=O)N1CCc1ccccc1	none (no result: SARS PLpro yeast, NS1 inh, Pf growth 96h, Pf growth 48h)
COC(=O)C1CCN(C(=O)COC(=O)c2oc3ccc(OC)cc3c2C)CC1	none
CCN1CCN(CCc2nc3cc(NC(=O)COc4ccc(Cl)cc4)ccc3n2C)CC1	Pf growth 96h 6.6µM, Pf growth 48h 5.2µM
CCOC(=O)c1ccc(C(=O)NNC(=O)C2CC=CCC2)cc1 (stereo not drawn)	none (no result: SARS PLpro yeast, NS1 inh, Pf growth 96h, Pf growth 48h)
CCN1CCN(Cc2ccc(NC(=O)c3ccc(C)c(NC(=O)c4ccnnc4)c3)cc2C(F)(F)F)CC1	Pf growth 96h inconclusive
O=C1/C(=C/c2ccccc2)SC(=S)N1CCCC(=O)N1CCCCC1CCO (stereo not drawn)	Pf growth 96h 7.4µM, Pf growth 48h inconclusive
CCCCNC(=O)C(=O)Nc1cc2c3c(c1)CCC(=O)N3CCC2	Pf growth 96h inconclusive
N#CC12CCCCC1CC1CCCCC1(C#N)N2CCO (stereo not drawn)	none
CCC1(CCC(C)C)SC(N)=NC1=O (stereo not drawn)	none (no result: SARS PLpro yeast, NS1 inh, Pf growth 96h, Pf growth 48h)
Cc1ccc(CNC(=O)c2ccc(N3CCC4(CC3)CC(c3ccccc3)=NO4)c(NC(=O)c3ccc(Cl)c([N+](=O)[O-])c3)c2)cc1	Pf growth 96h inconclusive, Pf growth 48h inconclusive (no result: NS1 inh)
COc1ccc(Cc2c(O)[nH]c(=S)[nH]c2=O)cc1	Pf growth 96h 0.37µM
Cc1ccc(CNC(=O)c2ccc(N3CCC4(CC3)CC(c3cccc(Br)c3)=NO4)c(NC(=O)c3cccc(C)c3)c2)cc1	Pf growth 48h inconclusive (no result: NS1 inh)
COc1ccc(N2C(=O)C3CCCN3C2c2ccc(Cl)cc2)cc1 (stereo not drawn)	SARS PLpro yeast inconclusive, NS1 inh inconclusive, Pf growth 96h 9.28µM (no result: Pf growth 48h)
CCn1c2ccccc2c2cc(NC(=O)C(C)Oc3ccc(OC)cc3)ccc21 (stereo not drawn)	Pf growth 96h 5.9µM, Pf growth 48h inconclusive
N#Cc1ccc(NC(=O)COC(=O)C2CCC2)cc1	none (no result: SARS PLpro yeast, NS1 inh, Pf growth 96h, Pf growth 48h)
CCc1ccc(OCC(=O)Nc2nnc(C3CCCC3)s2)cc1	none
COc1cccc(CNC(=O)Cc2c(C(=O)O)[nH]c3ccccc23)c1	none (no result: Pf growth 96h)
COc1ccc(CCN(C)C(=O)c2cc(S(=O)(=O)N3CCCCC3)ccc2Cl)cc1OC	Pf growth 96h inconclusive, Pf growth 48h 13µM (no result: NS1 inh)
COc1cc(S(=O)(=O)N(Cc2ccc(C)cc2)C2CCCCC2)ccc1-n1cnnn1	Pf growth 48h 5.9µM (no result: Pf growth 96h)
O=C(Cc1ccccc1)Nc1ccc(NC(=O)Cc2ccccc2)c(Cl)c1	Pf growth 96h inconclusive
